The record followed here is PubChem BioAssay (NCI).

This is part of a sample that, as a whole, favours compounds with a hit. Of some 83,000 tested, about 20% had one in any assay.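 Percent growth is the endpoint: 0 to 100 indicates growth inhibition (40 means 60% inhibition), 0 means no net growth, and negative values indicate cell death.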 Unmarked numbers belong to inactive results. The source made the active and inactive calls. Rule for the calls: active = growth percent below 10; inactive = the rest.

Test systems include HCT-15 colon; HT29 colon; SNB-75 CNS; SNB-19 CNS; U251 CNS; PC-3 prostate; SK-MEL-5 melanoma; UACC-62 melanoma; LOX IMVI melanoma; SK-MEL-28 melanoma; SK-MEL-2 melanoma; EKVX NSCLC; SN12C renal; UO-31 renal; TK-10 renal; ACHN renal; CAKI-1 renal; A498 renal; CCRF-CEM leukemia; MOLT-4 leukemia.
Common to all, as to test: NCI-60 one-dose screen, 48 h (100 = growth as untreated, 0 = no growth, -100 = all killed)
What all share (conditions): 10 µM unless noted

Regarding `Cc1nn(-c2ccccc2)c2ncnc(N/N=C/c3cccc(O)c3)c12`, the growth in the test with HCT-15 colon was 22.8%; in the test with HT29 colon it was 81%; in the test on SNB-75 CNS, 33.2%; in the test on SNB-19 CNS, 49%; in the test on U251 CNS, 40.8%; in the test on PC-3 prostate it was 42.6%. For the same molecule, the growth was 30.5% with SK-MEL-5 melanoma; 32.7% in the test with UACC-62 melanoma; 29% in the test with LOX IMVI melanoma; 54.2% in the test with SK-MEL-28 melanoma; 22.6% with SK-MEL-2 melanoma; 81.6% in the test on EKVX NSCLC. Besides, the growth with SN12C renal was 44.4%; with UO-31 renal, 40.7%; in the test with TK-10 renal, 56.4%; with ACHN renal, 50.6%; with CAKI-1 renal it was 48.7%; in the test on A498 renal it was 48.2%. Further, the figures for the growth with CCRF-CEM leukemia and in the test with MOLT-4 leukemia were 27% and 22%, respectively.
`COC(=O)c1ccc(NC2=C/C(=N/S(=O)(=O)c3ccc(C(=O)O)cc3)c3ccccc3C2=O)cc1`: the growth in the test on HCT-15 colon is 61.7%; in the test with HT29 colon, 112%; in the test with SNB-75 CNS, 172%; in the test on SNB-19 CNS it was 88.6%; in the test on U251 CNS it was 2.7% (active); in the test with PC-3 prostate, 16.6%. For the same molecule, the growth is -35.6% (active) in the test with SK-MEL-5 melanoma; -24.1% (active) in the test with UACC-62 melanoma; -65% (active) in the test with LOX IMVI melanoma; -32.6% (active) with SK-MEL-28 melanoma; 4.1% (active) in the test with SK-MEL-2 melanoma; 88.3% in the test on EKVX NSCLC. In addition, the growth in the test on SN12C renal is -71.3% (active); with UO-31 renal it was -1.04% (active); in the test on TK-10 renal it was 156%; in the test with ACHN renal, -11.2% (active); with CAKI-1 renal it was 20.4%; with A498 renal it was 119%. In addition, the growth was 4.48% (active) with CCRF-CEM leukemia and -15% (active) in the test with MOLT-4 leukemia.
For `O=C(CN1CCN(c2cc(=O)n(-c3ccccc3)c3ccccc23)CC1)Nc1cccc(C(F)(F)F)c1`, the growth was 48.5% in the test on HCT-15 colon; 70.8% with HT29 colon; 65.5% with SNB-75 CNS; 70.9% with SNB-19 CNS; 71.6% in the test with U251 CNS; 42.1% with PC-3 prostate. In addition, the growth is 14.4% with SK-MEL-5 melanoma; 57.2% in the test with UACC-62 melanoma; 66.1% in the test on LOX IMVI melanoma; 75.1% with SK-MEL-28 melanoma; 92% with SK-MEL-2 melanoma; 42.9% in the test on EKVX NSCLC. Further, the growth in the test on SN12C renal is 75.9%; in the test with UO-31 renal, 33%; with TK-10 renal it was 74.4%; with ACHN renal, 58.5%; in the test with CAKI-1 renal, 56.9%; with A498 renal, 52.9%. The results for the growth in the test with CCRF-CEM leukemia and in the test with MOLT-4 leukemia were 53.4% and 34.8%, respectively.
On to `FC(F)(F)c1cc(Nc2cccc(Oc3ccc(NC4=NCCN4)nc3)c2)ccc1Cl`, for which the growth is -71.4% (active) with HCT-15 colon; 4.39% (active) with HT29 colon; 10.7% in the test on SNB-75 CNS; 9.09% (active) in the test with SNB-19 CNS; -7.18% (active) in the test with U251 CNS; -36.5% (active) with PC-3 prostate. The growth in the test on SK-MEL-5 melanoma is 4.94% (active); in the test on UACC-62 melanoma, -45.5% (active); in the test on LOX IMVI melanoma, -94.8% (active); in the test with SK-MEL-28 melanoma it was 29.4%; in the test with SK-MEL-2 melanoma, 5.11% (active); with EKVX NSCLC, 12.6%. Also, the growth in the test with SN12C renal was -24.8% (active); in the test with UO-31 renal it was 21.9%; in the test with TK-10 renal it was 27.5%; with ACHN renal, 1.37% (active); with CAKI-1 renal, 16.2%; in the test on A498 renal, 37.9%. Moreover, the growth was 14.6% with CCRF-CEM leukemia and 9.2% (active) in the test with MOLT-4 leukemia.
For `COC(=O)C(Cc1ccccc1)Nc1nc(NC(Cc2ccccc2)C(=O)OC)nc(N2CCOCC2)n1` (stereo not given), the growth with HCT-15 colon was 106%; with HT29 colon it was 101%; with SNB-75 CNS, 90.5%; with SNB-19 CNS, 104%; with U251 CNS, 105%; in the test on PC-3 prostate it was 103%. Moreover, the growth with SK-MEL-5 melanoma was 98.7%; with UACC-62 melanoma it was 90.2%; in the test on LOX IMVI melanoma it was 105%; in the test with SK-MEL-28 melanoma, 109%; in the test on SK-MEL-2 melanoma, 111%; in the test on EKVX NSCLC it was 105%. In addition, the growth was 104% in the test on SN12C renal; 81.2% in the test on UO-31 renal; 103% in the test on TK-10 renal; 109% in the test with ACHN renal; 86.8% with CAKI-1 renal; 107% in the test with A498 renal. Moreover, the growth in the test with CCRF-CEM leukemia was 105%; in the test with MOLT-4 leukemia, 101%.
For `CCNC(=O)N1CCc2cc(OC)c(OCCc3ccc(OC)cc3)cc2C1c1ccc(OC)cc1C` (stereo not given), the growth in the test on HCT-15 colon was 10.8%; with HT29 colon, -0.449% (active); in the test on SNB-75 CNS, 3.67% (active); in the test with SNB-19 CNS, 25.8%; in the test with U251 CNS it was 20.6%; in the test with PC-3 prostate, 27.9%. Also, the growth in the test with SK-MEL-5 melanoma was -1.62% (active); with UACC-62 melanoma it was 19.5%; with LOX IMVI melanoma, 4% (active); with SK-MEL-28 melanoma it was 46.7%; in the test on SK-MEL-2 melanoma, 19%; in the test with EKVX NSCLC, 45.5%. Moreover, the growth with SN12C renal was 30.2%; with UO-31 renal, 30%; with TK-10 renal, 38.1%; with ACHN renal, 26.9%; in the test with CAKI-1 renal, 26.9%; in the test on A498 renal, -11.1% (active). Moreover, the growth in the test with CCRF-CEM leukemia is 36.3%; with MOLT-4 leukemia, 21.2%.
Turning to `Cc1cc(C)n(C(=O)c2sc(=S)n(-c3ccccc3)c2N=Nc2c(N)n[nH]c2N)n1`, the growth in the test with HCT-15 colon is 108%; with HT29 colon, 103%; in the test with SNB-75 CNS it was 109%; in the test with SNB-19 CNS, 105%; with U251 CNS, 104%; in the test with PC-3 prostate it was 98.7%. Besides, the growth with SK-MEL-5 melanoma is 103%; in the test with UACC-62 melanoma it was 98.2%; in the test with LOX IMVI melanoma it was 101%; in the test on SK-MEL-28 melanoma, 106%; with SK-MEL-2 melanoma, 110%; in the test on EKVX NSCLC it was 102%. In addition, the growth is 105% in the test on SN12C renal; 84.8% in the test on UO-31 renal; 122% with TK-10 renal; 102% in the test on ACHN renal; 98.9% in the test on CAKI-1 renal; 92.8% with A498 renal. Moreover, the growth in the test on CCRF-CEM leukemia is 95.5%; with MOLT-4 leukemia, 105%.
